The nature of experiment [1]: qHTS assay to identify aromatase inhibitors - cell viability counter screen (AID 743084).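 Further: cells stimulated with testosterone during compound exposure; nearly all actives have a fitted effect of over 55% in size.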
In experiment [2] the target is Aryl hydrocarbon receptor (Homo sapiens) (UniProt P35869). As to the kind of experiment: qHTS assay to identify small molecule that activate the aryl hydrocarbon receptor (AhR) signaling pathway (AID 743085). Further: nearly all actives have a fitted effect of over 15% in size. Further: potency means the concentration at half of the fitted maximal effect.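 On activation: HG2L7.5c1 human HepG2 liver cells with stably integrated DRE-driven firefly reporter; series mostly up to about 70 µM.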 The method in brief: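 Measured in HG2L7.5c1 cells: CellTiter-Fluor signal (30 min incubation, 37C) for viability, then luciferase luminescence (30 min, room temperature). Compound contact time was 24 h at 37C, following a 5 h pre-incubation.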
Sequence of Aryl hydrocarbon receptor (Homo sapiens) (P35869 whole entry, looked up): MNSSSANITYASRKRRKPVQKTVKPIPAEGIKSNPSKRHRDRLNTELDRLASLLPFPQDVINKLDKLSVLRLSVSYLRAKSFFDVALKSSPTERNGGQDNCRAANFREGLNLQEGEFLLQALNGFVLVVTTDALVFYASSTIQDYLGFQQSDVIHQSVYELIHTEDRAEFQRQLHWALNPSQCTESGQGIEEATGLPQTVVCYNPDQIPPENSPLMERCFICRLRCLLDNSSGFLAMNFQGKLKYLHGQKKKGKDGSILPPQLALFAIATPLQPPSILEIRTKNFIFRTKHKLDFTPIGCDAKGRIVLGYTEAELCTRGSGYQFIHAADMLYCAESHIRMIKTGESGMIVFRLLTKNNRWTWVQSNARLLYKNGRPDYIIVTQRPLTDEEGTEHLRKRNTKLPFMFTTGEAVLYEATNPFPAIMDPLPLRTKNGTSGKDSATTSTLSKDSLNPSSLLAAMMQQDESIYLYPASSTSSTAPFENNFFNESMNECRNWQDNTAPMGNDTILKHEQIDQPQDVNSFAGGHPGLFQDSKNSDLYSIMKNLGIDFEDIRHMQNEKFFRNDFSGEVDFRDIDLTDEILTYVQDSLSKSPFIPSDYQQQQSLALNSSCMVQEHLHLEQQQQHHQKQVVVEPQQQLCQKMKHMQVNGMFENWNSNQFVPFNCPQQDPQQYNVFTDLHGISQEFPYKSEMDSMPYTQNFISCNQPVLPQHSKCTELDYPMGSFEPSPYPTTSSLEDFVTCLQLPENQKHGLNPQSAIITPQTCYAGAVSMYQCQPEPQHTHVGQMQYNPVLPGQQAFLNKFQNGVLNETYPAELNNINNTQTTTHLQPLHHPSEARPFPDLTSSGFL

Experiment [3] is described as follows: qHTS assay to identify small molecule that activate the aryl hydrocarbon receptor (AhR) signaling pathway - cell viability counter screen (AID 743086).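 Further: HepG2 liver cells carrying the AhR DRE luciferase reporter; series mostly up to about 70 µM; nearly all actives have a fitted effect of over 45% in size.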 The gist of the method: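 HepG2-AhR-luc (HG2L7.5c1) cells, 4000/well, treated 24 h at 37 C with compound; viability measured as CellTiter-Fluor fluorescence after 30 min in the same wells as the luciferase read.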

Experiment [4] deals with Peroxisome proliferator-activated receptor gamma (Homo sapiens) (UniProt P37231). As to the kind of experiment: qHTS assay to identify small molecule agonists of the peroxisome proliferator-activated receptor gamma (PPARg) signaling pathway (AID 743094; active means well fitted activation curve with a large enough effect in the signal ratio in the repeat runs, not every such curve was filed as active; the % refers to the signal ratio). The method in brief:
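Agonist activity was taken from a beta-lactamase reporter (FRET substrate, 1 h at room temperature) in HEK293H cells carrying a PPARg UAS-bla construct. Compounds in DMSO were incubated 17 h at 37C after a 5 h cell pre-incubation.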

The nature of experiment [5]: qHTS assay to identify small molecule antagonists of the peroxisome proliferator-activated receptor gamma (PPARg) signaling pathway - cell viability counter screen (AID 743194). Further: nearly all actives have a fitted effect of over 55% in size. The method in brief: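 Cytotoxicity counter screen in PPARg-bla HEK293H cells, same wells as reporter assay. Compounds plus 50 nM rosiglitazone (final) for 17 h at 37 C, then viability read by CellTiter-Glo luminescence.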

A short description of experiment [6]: qHTS assay for small molecule agonists of the antioxidant response element (ARE) signaling pathway (AID 743202; active means well fitted activation curve with a large enough effect in the signal ratio in the repeat runs, not every such curve was filed as active; the % refers to the signal ratio). The gist of the method:
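HepG2 ARE-bla reporter line, 2,000 cells/well; 5 h preincubation 37 C/5% CO2; compound (DMSO) 16 h 37 C; B/G FRET substrate 2 h RT; fluorescence intensity.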

A short description of experiment [7]: qHTS assay for small molecule agonists of the antioxidant response element (ARE) signaling pathway - cell viability counter screen (AID 743203; calls by dose curve; further: nearly all actives have a fitted effect of over 55% in size). The gist of the method:
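Viability counter screen: CellTiter-Glo luminescence, read after 30 min at room temperature, in ARE-bla HepG2 wells. Compound exposure lasted 16 h at 37C/5% CO2, following a 5 h pre-incubation of the cells after plating.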

The nature of experiment [8]: qHTS assay to identify small molecule agonists of the peroxisome proliferator-activated receptor delta (PPARd) signaling pathway - cell viability counter screen (AID 743211). Further: nearly all actives have a fitted effect of over 55% in size. The gist of the method:
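Following 5 h plating at 37 C and 5% CO2, PPARd UAS-bla HEK293H cells took up test compounds for 17 h. Viability was quantified by luminescence 30 min after CellTiter-Glo addition at room temperature.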

Experiment [9] is described as follows: qHTS assay to identify small molecule antagonists of the peroxisome proliferator-activated receptor delta (PPARd) signaling pathway - cell viability counter screen (AID 743213). Further: nearly all actives have a fitted effect of over 50% in size. The method in brief: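 CellTiter-Glo was added to PPARd-bla HEK293H wells following 17 h compound treatment in the presence of 300 nM L165041. Luminescence was recorded after 30 min at room temperature.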

Experiment [10] has as its target Bile acid receptor (Homo sapiens) (UniProt Q96RI1). As to the kind of experiment: qHTS assay to identify small molecule antagonists of the farnesoid-X-receptor (FXR) signaling pathway (AID 743217; active means well fitted inhibition curve with a large enough effect in the signal ratio in the repeat runs, not every such curve was filed as active; the % refers to the signal ratio). The gist of the method:
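Antagonist mode: chenodeoxycholic acid at 50 uM final stimulates a UAS-driven beta-lactamase reporter in HEK 293T FXR-bla cells during 16 h, 37C compound exposure. Read-out is FRET substrate fluorescence after 2 h at room temperature.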

Experiment [11] can be described thus: qHTS assay to identify small molecule antagonists of the farnesoid-X-receptor (FXR) signaling pathway - cell viability counter screen (AID 743221; active means well fitted cell-killing curve with a large enough effect in the repeat runs, not every such curve was filed as active; further: nearly all actives have a fitted effect of over 50% in size). The gist of the method: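 Compound effects on cell number were measured as CellTiter-Glo luminescence in HEK 293T cells expressing FXR-UAS-bla, after 16 h at 37 C with 50 uM CDCA (final).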
Experiment [12] is described as follows: qHTS assay for small molecule activators of the heat shock response signaling pathway - cell viability counter screen (AID 743209). Further: nearly all actives have a fitted effect of over 50% in size. The method in brief:
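Cytotoxicity counter screen run in the same wells as the heat-shock bla reporter assay: HeLa HSE-bla cells, 5 h compound exposure at 37 C, viability read by CellTiter-Glo luminescence.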

Experiment [13] in a line: qHTS assay to identify small molecule agonists of the farnesoid-X-receptor (FXR) signaling pathway - cell viability counter screen (AID 743218). Further: nearly all actives have a fitted effect of over 45% in size. The gist of the method: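 Viability counter screen in the same wells: CellTiter-Glo luminescence, 30 min room-temperature incubation, measured after the beta-lactamase read. Cells were GeneBLAzer FXR-UAS-bla HEK 293T, compound-treated 16 h at 37C.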

For experiment [14], the target named is Bile acid receptor (Homo sapiens) (UniProt Q96RI1). As to the kind of experiment: qHTS assay to identify small molecule agonists of the farnesoid-X-receptor (FXR) signaling pathway (AID 743220; active means well fitted activation curve with a large enough effect in the signal ratio in the repeat runs, not every such curve was filed as active; the % refers to the signal ratio). The method in brief:
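FXR-UAS-bla HEK 293T cells carrying a UAS-driven beta-lactamase reporter were plated for 5 h at 37C/5% CO2, then exposed to DMSO-dissolved Tox21 10K compounds for 16 h at 37C. A LiveBLAzer B/G FRET substrate was loaded for 2 h at room temperature before fluorescence reading.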

For experiment [15], the target named is Peroxisome proliferator-activated receptor gamma (Homo sapiens) (UniProt P37231). As to the kind of experiment: qHTS assay to identify small molecule antagonists of the peroxisome proliferator-activated receptor gamma (PPARg) signaling pathway (AID 743191; calls by dose curve; further: series mostly up to about 63 µM; nearly all actives have a fitted effect of over 30% in size). The gist of the method:
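GeneBLAzer PPARg UAS-bla HEK293H cells, 5 h post-plating, exposed to compounds 17 h at 37C. LiveBLAzer B/G FRET substrate added for 1 h at room temperature; beta-lactamase reporter read by fluorescence intensity.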

Experiment [16] addresses Peroxisome proliferator-activated receptor delta (Homo sapiens) (UniProt Q03181). As to the kind of experiment: qHTS assay to identify small molecule agonists of the peroxisome proliferator-activated receptor delta (PPARd) signaling pathway (AID 743212; calls by dose curve). The method in brief: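 Read-out: beta-lactamase FRET fluorescence after 2 h room-temperature incubation with LiveBLAzer B/G substrate. Cells were HEK293H carrying a UAS-bla reporter for PPARd, treated at 37 C with DMSO-dissolved compounds.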

Experiment [17] has the same target. As to the kind of experiment: qHTS assay to identify small molecule antagonists of the peroxisome proliferator-activated receptor delta (PPARd) signaling pathway (AID 743215; active means well fitted inhibition curve with a large enough effect in the signal ratio in the repeat runs, not every such curve was filed as active; the % refers to the signal ratio;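 further: cells stimulated with agonist L165041 at 300 nM final during compound exposure; series mostly up to about 62 µM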). The method in brief:
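Agonist L165041 (300 nM final) added with compound to PPARd-bla HEK293H UAS-bla reporter cells; 17 h incubation at 37 C. Read-out: LiveBLAzer FRET substrate, 2 h at room temperature, fluorescence intensity.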

In experiment [18] the target is Vitamin D3 receptor (Homo sapiens) (UniProt P11473). As to the kind of experiment: qHTS assay to identify small molecule agonists of the vitamin D receptor (VDR) signaling pathway (AID 743222; calls by dose curve). The gist of the method:
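Agonist mode, beta-lactamase reporter: fluorescence from LiveBLAzer B/G FRET substrate (2 h, room temperature) read after 16 h compound treatment at 37 C of VDR-bla cells, which were pre-incubated 4 h after seeding.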

Experiment [19] can be described thus: qHTS assay for small molecule activators of the heat shock response signaling pathway (AID 743210; active means well fitted activation curve with a large enough effect in the signal ratio in the repeat runs, with a control signal flat, not every such curve was filed as active; the % refers to the signal ratio;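 further: HeLa cells with beta-lactamase reporter driven by heat shock elements; series mostly up to about 63 µM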). The method in brief:
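Beta-lactamase reporter read-out: FRET substrate fluorescence after 2.5 h at RT, following 5 h compound treatment at 37 C of HeLa cells carrying HSE-driven bla reporter; quantitative HTS format.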

The target of experiment [20] is Vitamin D3 receptor (Homo sapiens) (UniProt P11473). As to the kind of experiment: qHTS assay to identify small molecule antagonists of the vitamin D receptor (VDR) signaling pathway (AID 743223; active means well fitted inhibition curve with a large enough effect in the signal ratio in the repeat runs, not every such curve was filed as active; the % refers to the signal ratio). The method in brief:
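Beta-lactamase activity in VDR-bla cells is measured by FRET substrate fluorescence (2 h, room temperature) after cells spend 16 h at 37C with test compound and 3 nM final 1alpha,25-dihydroxyvitamin D3.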

We go through ten molecules from PubChem BioAssay (Tox21).

Results filed as inconclusive are left out. Unmarked numbers belong to inactive results. Active and inactive are the calls of the source. Unless noted, the call rests on the fitted dose curve; in most records, active means well fitted curve in the direction sought with a large enough effect in the repeat runs; inconclusive means weak or mixed curves; inactive means no such curve, though single readings can be large; an effect the other way counts as inactive or inconclusive.

Sequence of Bile acid receptor (Homo sapiens) (Q96RI1 whole entry, looked up): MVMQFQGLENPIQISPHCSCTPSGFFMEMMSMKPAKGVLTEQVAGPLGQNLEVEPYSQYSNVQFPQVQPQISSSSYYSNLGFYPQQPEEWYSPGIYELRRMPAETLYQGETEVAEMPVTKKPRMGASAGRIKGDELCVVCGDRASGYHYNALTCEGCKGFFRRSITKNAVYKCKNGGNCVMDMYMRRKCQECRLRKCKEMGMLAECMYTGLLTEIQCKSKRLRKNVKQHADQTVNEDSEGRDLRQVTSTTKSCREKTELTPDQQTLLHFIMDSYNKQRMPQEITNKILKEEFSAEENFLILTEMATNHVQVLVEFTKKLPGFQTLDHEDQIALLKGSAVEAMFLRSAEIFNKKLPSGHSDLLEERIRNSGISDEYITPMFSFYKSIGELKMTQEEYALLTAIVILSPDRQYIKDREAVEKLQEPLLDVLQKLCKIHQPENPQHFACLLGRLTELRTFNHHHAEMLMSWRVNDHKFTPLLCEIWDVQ
Sequence of Vitamin D3 receptor (Homo sapiens) (P11473 whole entry, looked up): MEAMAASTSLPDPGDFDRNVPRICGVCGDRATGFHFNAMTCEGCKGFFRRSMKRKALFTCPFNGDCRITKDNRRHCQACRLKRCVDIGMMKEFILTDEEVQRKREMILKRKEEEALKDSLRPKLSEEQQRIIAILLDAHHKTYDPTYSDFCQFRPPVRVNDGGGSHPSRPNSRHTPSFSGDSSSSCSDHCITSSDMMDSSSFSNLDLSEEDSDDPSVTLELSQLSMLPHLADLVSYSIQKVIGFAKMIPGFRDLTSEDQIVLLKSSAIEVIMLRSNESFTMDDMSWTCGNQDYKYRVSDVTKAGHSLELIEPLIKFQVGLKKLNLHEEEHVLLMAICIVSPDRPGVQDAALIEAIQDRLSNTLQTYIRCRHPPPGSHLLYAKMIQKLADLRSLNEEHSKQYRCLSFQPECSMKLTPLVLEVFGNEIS
Sequence of Peroxisome proliferator-activated receptor delta (Homo sapiens) (Q03181 whole entry, looked up): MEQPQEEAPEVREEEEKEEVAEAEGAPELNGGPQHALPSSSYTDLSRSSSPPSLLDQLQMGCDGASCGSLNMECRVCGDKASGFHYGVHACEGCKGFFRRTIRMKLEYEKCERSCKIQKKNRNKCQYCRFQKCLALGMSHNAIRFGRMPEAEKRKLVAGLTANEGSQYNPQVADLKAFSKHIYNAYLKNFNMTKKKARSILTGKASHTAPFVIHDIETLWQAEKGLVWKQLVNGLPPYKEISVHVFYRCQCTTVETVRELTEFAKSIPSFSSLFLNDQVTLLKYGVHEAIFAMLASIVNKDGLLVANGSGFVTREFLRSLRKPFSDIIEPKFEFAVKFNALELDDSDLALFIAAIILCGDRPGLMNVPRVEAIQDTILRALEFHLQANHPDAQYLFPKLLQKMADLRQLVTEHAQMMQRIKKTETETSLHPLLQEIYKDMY
Sequence of Peroxisome proliferator-activated receptor gamma (Homo sapiens) (P37231 whole entry, looked up): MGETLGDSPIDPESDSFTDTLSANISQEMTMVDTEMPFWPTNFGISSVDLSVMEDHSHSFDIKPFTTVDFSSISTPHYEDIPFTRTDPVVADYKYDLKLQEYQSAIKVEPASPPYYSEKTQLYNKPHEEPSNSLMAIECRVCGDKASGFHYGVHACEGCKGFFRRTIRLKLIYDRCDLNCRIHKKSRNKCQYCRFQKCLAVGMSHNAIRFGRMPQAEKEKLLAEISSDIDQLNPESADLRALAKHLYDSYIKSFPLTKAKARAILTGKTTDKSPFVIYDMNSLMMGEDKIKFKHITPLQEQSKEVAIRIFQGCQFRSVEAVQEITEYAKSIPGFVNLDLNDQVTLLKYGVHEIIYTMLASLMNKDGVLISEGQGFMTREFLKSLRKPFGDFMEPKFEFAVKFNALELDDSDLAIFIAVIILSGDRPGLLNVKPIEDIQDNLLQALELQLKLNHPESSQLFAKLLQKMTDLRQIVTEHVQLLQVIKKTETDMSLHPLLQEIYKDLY

For `COc1c(N2CCNC(C)C2)c(F)cc2c(=O)c(C(=O)O)cn(C3CC3)c12` (stereo not given), the Potency entry in experiment [1], in [2], in experiment [3], in experiment [4] and in experiment [6] was “inactive” each time. Further, the outcome in experiment [5], in experiment [7], in experiment [8], in experiment [9], in [10] and in [11] was inactive.

As to `NCCCC[C@H](N[C@@H](CCc1ccccc1)C(=O)O)C(=O)N1CCC[C@H]1C(=O)O`, the Potency entry in experiment [1], in [2], in [3], in experiment [4] and in experiment [6] was “inactive” throughout. In addition, the result in experiment [5], in experiment [7], in experiment [12], in experiment [8], in experiment [13] and in experiment [14] was inactive. Further, in experiment [11], the outcome was inactive.

On to `CCNS(=O)(=O)c1ccc(C)cc1`, for which the Potency entry in [1], in experiment [2], in experiment [3], in experiment [4] and in experiment [15] was “inactive” in each case. In addition, the outcome in experiment [7], in [12], in [8], in experiment [16], in [17] and in [13] was inactive. In experiment [11], the molecule was classed as inactive.

Regarding `c1ccc(Cc2ccccc2)cc1`, the Potency entry in [1], in experiment [2], in experiment [3], in [4], in experiment [15] and in experiment [6] was “inactive” each time. The outcome in experiment [7], in experiment [12], in experiment [8], in [10], in [13] and in experiment [14] was inactive. The molecule was classed as inactive in [11] and in [18].

`O=C1CCCCCCCCCCCCCCO1`: the Potency entry in [1], in [2], in experiment [3] and in [4] was “inactive” throughout. Besides, the call in [5], in experiment [7], in experiment [12], in [19], in [8] and in experiment [9] was inactive. Also, the result in experiment [17], in experiment [13], in experiment [11] and in [18] was inactive.

`CC1(C)OC[C@@H](COC(=O)CCc2ccc(OC[C@@H](O)CNCCNC(=O)N3CCOCC3)cc2)O1`: the Potency entry in [1], in experiment [2], in experiment [3], in experiment [4] and in [15] was “inactive” each time. The result in experiment [7], in experiment [12], in experiment [8], in [9], in experiment [13] and in experiment [11] was inactive. Moreover, the call in [18] and in [20] was inactive.

As to `COC(=O)Nc1ccc(Cl)c(Cl)c1`, the Potency entry in experiment [1], in experiment [3], in [4], in experiment [15] and in experiment [6] was “inactive” in each case. The Potency in [2] is 60.8 µM (active). In addition, the outcome in [7], in [12], in experiment [8], in experiment [9], in [17] and in experiment [14] was inactive. The outcome in [11] and in experiment [18] was inactive.

As to `O=C(CO)[C@@H](O)[C@H](O)[C@H](O)CO`, the Potency entry in [1], in experiment [2], in experiment [3], in [4] and in experiment [6] was “inactive” in each case. Also, the result in experiment [5], in experiment [7] and in experiment [11] was inactive.

As for `O=C(O)c1cc(C(=O)O)cc(C(=O)O)c1`, the Potency entry in experiment [1], in [2], in experiment [3], in experiment [4] and in experiment [6] was “inactive” each time. Further, the call in experiment [5], in experiment [7], in [12], in experiment [19], in [8] and in [16] was inactive. Further, the molecule was classed as inactive in experiment [9], in experiment [17], in experiment [13], in experiment [11], in experiment [18] and in [20].

As to `CCCCOCCOC(=O)CCCCCCCCC(=O)OCCOCCCC`, the Potency result in experiment [1], in experiment [2], in experiment [3], in experiment [4] and in experiment [6] was “inactive” in each case. Also, the outcome in [5], in experiment [7], in [12], in experiment [19], in [8] and in experiment [16] was inactive. Besides, the molecule was classed as inactive in experiment [9], in experiment [17], in experiment [13] and in experiment [11].
